Hits are enriched below; roughly 21% of the tested compounds scored in any of these assays.
Pf growth 96h = P. falciparum growth inhibition at 96 hours; P. falciparum luciferase reporter growth, 96 h; Potency, µM (top dose mostly 28.7 µM), inactives show at the top dose activity change, negative = inhibition, hits mostly inhibitors; actives 6.9% (n = 320,000); AID 504834; also: potency is read from the fitted curve at half-maximal effect; % is scaled to controls: 0 for no effect and ±100 for the full control effect
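Compounds incubated with erythrocytes infected by luciferase-expressing P. falciparum (2% hematocrit, 0.05% parasitemia final) for 96 hours, 37 C in 5% CO2. Growth inhibition scored as decreased luciferase luminescence.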
CHX counter = counter-screen hit for Shiga toxin inhibitors, cycloheximide; AID 2314; cell reporter, cycloheximide protein synthesis inhibition counterscreen; actives 12% (n = 300,000); max response, %; in the data active = max response mostly above about 13%, no sharp cut-off; inactive = mostly below about 14%; also: read at 38.3 µM for the half of the compounds with a filed dose; 0% is about no effect
HCV inh = blocks hepatitis C virus; actives 3.4% (n = 340,000); Huh7.5.1 HCVcc-Cre infection, luciferase reporter, 44 h; Potency, µM (doses to about 41.8 µM), without a hit: at the highest dose activity change, negative = inhibition, actives largely listed as inhibitors; also: potency is read from the fitted curve at half-maximal effect; % is scaled to controls: 0 for no effect and ±100 for the full control effect
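After 44 h co-culture of compound, cells and HCVcc-Cre (~0.5 moi), substrate is added for 15 min at room temperature and luciferase measured over 15 sec. Cells were seeded at 1,000/well and pre-cultured 4 h.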
Pf growth 48h = P. falciparum growth inhibition at 48 hours (one generation) | actives 5.9% (n = 310,000) | P. falciparum luciferase growth in erythrocytes, 48 h | Potency, µM (doses to about 28.7 µM), for the others: at the highest dose activity change, negative = inhibition, usual class: inhibitors; also: potency is read from the fitted curve at half-maximal effect; % is scaled to controls: 0 for no effect and ±100 for the full control effect
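In quantitative HTS format, infected erythrocytes bearing luciferase-reporter parasites were treated for a single generation at 37 C. Luminescence after adding detection reagent served as the growth measure.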
HCMV antiviral = inhibitors of human cytomegalovirus | AID 1259415 | activity change, negative = inhibition, % at 57.5 µM | HFF cells, HCMV-luciferase reporter, 72 h; active compounds read low | actives 4.5% (n = 410,000); in the data active = activity change below about -60%; inconclusive = no clear call, values can overlap the other calls; inactive = above about -39%; also: % is scaled to controls: 0 for no effect and ±100 for the full control effect
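Inhibition of viral replication was scored as loss of reporter luminescence in HFFs infected with HCMV-luciferase (MOI 1 PFU/cell) for 72 h; compounds tested at 2 doses, normalized to buffer and Salinomycin controls.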
Shiga inhibitor = inhibitors of Shiga toxin in Vero cells; Vero cells, Shiga toxin protein synthesis inhibition reporter; inhibition, % at 38.7 µM; actives 9.2% (n = 290,000); in the data active = inhibition mostly above about 28%, no sharp cut-off; inactive = mostly below about 43%; also: 0% is about no effect
Numbers without * were called inactive; i = inactive; ? = inconclusive; . = no result given; + = active, no number; [ ] = remark or other dose. Unless noted, calls follow the shape of the dose curve; as a rule, active = well fitted inhibition curve with a large enough effect; inconclusive = small, poorly fitted or top-dose-only effect, or another doubt; inactive = no such curve, though single readings can be large or run the other way.

SMILES	Pf growth 96h	CHX counter	HCV inh	Pf growth 48h	HCMV antiviral	Shiga inhibitor
O=C(O)Cc1ccc(C(=O)c2ccc(Cl)cc2)s1	-26.3%	8.2	17.9%	.	-6.4	-7.6
O=C(O)c1ccc(CSCc2ccccc2)o1	.	.	.	.	-84.7*	.
Cn1c(SCC(=O)N2CCCCC2)nnc1-c1ccc(S(=O)(=O)N2CCOCC2)cc1	13.1µM*	-1.5	-15.9%	-0.7%	-15.4	-18.9
Cc1nc(NCC2CCCO2)c2nnn(Cc3ccccc3)c2n1 (centres undefined)	-3.2%	13.1	24.5%	0.0%	34.3	-7.2
CCN(CC)c1c([N+](=O)[O-])c(=O)sc2ccccc12	14.7%	-5.6	0.3%	-49.7%	-7.0	-3.2
Cc1ccccc1C1c2[nH]c3ccccc3c2C[C@H]2C(=O)N(c3ccccc3C(=O)NCCCN3CCOCC3)C(=O)N12 (some centres undefined)	11.7µM*	-1.8	1.12µM*	?	-1.3	-1.3
O=C(c1[nH]ncc1-c1cccc(Br)c1)C1CO1 (centres undefined)	?	+	?	14.7µM*	15.3	13.5
Cc1ccc(S(=O)(=O)N(C(=O)c2ccncc2)c2ccc(OC(=O)c3ccncc3)c3ccccc23)c(C)c1	9.28µM*	-6.2	?	.	.	-10.0
COc1ccc(NC(=O)CN(C)C(=O)c2cn(-c3ccccc3)nc2-c2ccc(F)cc2)cc1	?	.	11.2µM*	11.7µM*	10.6	.
CCN(CC)CCCNC(=O)c1nn(-c2ccc(OC)cc2)c(=O)c2c1c1ccccc1n2C	.	.	.	.	13.5	.
O=C(NNC(=O)c1ccccc1Br)c1ccccc1Cl	?	18.7*	2.8%	15.4%	-14.8	22.6
O=C(NCCN1CCOCC1)c1cc(-c2ccc(Br)cc2)on1	0.9%	10.8	.	59.1%	-19.1	11.1
O=c1[nH]c(SCc2cccc([N+](=O)[O-])c2)nc2[nH]ncc12	?	-3.8	12.9%	-20.3%	-15.6	28.4
CCCNC(=O)CSc1nc2nc(C)c(Cc3ccccc3Cl)c(C)n2n1	.	.	.	.	-21.8	.
C[C@H](NC(=O)N1CCn2c1nc1ccccc12)C(=O)NCc1ccc(F)cc1	21.7%	-1.8	2.8%	30.8%	-20.2	6.2
COc1cc2c(cc1OC)N1C(=O)CC(OCC(=O)O)C3C4CC5(CCN5C(=O)C4=O)C2C31 (centres undefined)	16.8%	5.1	11.7%	11.7µM*	-10.8	-16.2
CC(C)CC(=O)NC(c1ccccc1Cl)c1c(O)ccc2ccccc12 (centres undefined)	-97.7%	-2.4	?	?	-30.3	-2.9
Cc1ccc(Cn2nnnc2CN2CCC(NC(=O)c3ccccc3F)CC2)cc1	?	-2.0	6.0%	?	-20.2	-21.9
COc1ccc2cc([C@H](C)C(=O)N(C)Cc3ccccc3N3CCCC3)ccc2c1	3.7µM*	-1.5	10µM*	?	1.1	3.6
COc1cc(SC)ccc1C(=O)OCC(=O)NCC(C)C	37.7%	25.3*	12.2%	19.7%	-19.0	32.3
COc1ccccc1-c1cc(C(=O)N/N=C\c2cn(C)nc2C)c2ccccc2n1	?	-2.8	-18.0%	?	-3.7	-3.0
COc1ccc(NC(=O)C2Cc3cc(S(=O)(=O)N4CCCCC4)ccc3N2C(C)=O)cc1Cl (centres undefined)	27.0%	-0.5	?	?	-7.7	-8.5
CCCCOc1ccc(S(=O)(=O)Nc2cccnc2)cc1	2.33µM*	13.0	10µM*	0.0%	-75.9*	-8.9
COc1ccc(CCNC(=O)c2cc(S(=O)(=O)N3CCCC(C)C3)cn2C)cc1OC (centres undefined)	.	.	.	.	0.7	.
Cc1cccc(C)c1NC(=O)CN1CCN(CCCC(c2ccc(F)cc2)c2ccc(F)cc2)CC1	4.55µM*	.	2µM*	11.7µM*	6.3	.
SMILES	Pf growth 96h	CHX counter	HCV inh	Pf growth 48h	HCMV antiviral	Shiga inhibitor
O=C(NNC(=O)c1ccccc1Br)c1cnccn1	.	.	?	.	-16.2	.
CC(C)C[C@H](NC(=O)c1nc[nH]c1C(=O)NC1CCN(C(=O)OC(C)(C)C)CC1)C(=O)OCc1ccccc1	11.7µM*	3.4	?	?	15.2	-9.6
Cc1oc(-c2ccc(C(=O)NCc3ccc(N(C)C)cc3)cc2)nc1COc1ccccc1	.	.	.	.	2.0	.
CC(C)CCNc1ncnc2c1nnn2Cc1ccccc1	10.4µM*	-2.0	5.6%	-3.1%	35.5	-4.0
O=C(Nc1ccc(Cl)c(-c2nc3ccccc3[nH]2)c1)c1ccc2c(c1)OCO2	?	19.8*	?	-5.4%	15.5	-39.7
CCC1C=CC=CC[C@H](C)[C@@H](O)[C@](C)(O)C(=O)[C@@H](C)[C@H](O)[C@@H](C)C(=O)[C@H](C)[C@@H](O)[C@H](C)C=CC(=O)OC2[C@@H](C)C(CC1)OC1(CC[C@@H](C)C(C[C@H](C)O)O1)[C@@H]2C (some centres undefined)	0.117µM*	.	0.891µM*	0.131µM*	.	.
O=c1c2ccccc2nc(-c2cccs2)n1-c1ccccc1	5.5%	-3.0	4.1%	0.4%	2.5	-10.6
COc1ccc(C(=O)c2ccc(OC)c(OC)c2)cc1	-18.2%	10.4	14.3%	.	2.3	16.9
Cc1nn(C)cc1S(=O)(=O)N1CCN(c2cccc(Cl)c2)CC1	?	-2.6	-3.3%	-15.8%	-8.7	-6.2
COC1=C(Nc2ccc(O)cc2)C(=O)c2ccccc2C1=O	11.7µM*	28.1*	?	?	-13.6	77.2*
COc1ccc(-n2c(/C=C/c3ccc4c(c3)OCO4)nc3ccccc3c2=O)cc1	9.28µM*	-2.2	?	?	-84.0*	1.4
O=C(c1cccc(NS(=O)(=O)c2ccc(F)c(F)c2)c1)N1CCN(C(c2ccccc2)c2ccccc2)CC1	?	7.0	?	13.1µM*	-15.9	-7.8
O=C(c1cnsn1)N1CCC(CO)(Cc2cccc(F)c2)CC1	?	53.8*	6.8%	32.6%	-3.5	67.2*
CNc1nc(N)nc(-c2cc(Cl)ccc2OC)n1	39.0%	-4.0	17.0%	19.4%	24.4	-3.2
O=C(CCNS(=O)(=O)c1ccccc1C(F)(F)F)N1CCN(S(=O)(=O)c2cccc(F)c2)CC1	-13.3%	.	-2.9%	?	-36.9	.
c1ccc(CN2CCN(Cc3c[nH]c4ccccc34)CC2)cc1	-17.5%	-3.3	-9.2%	4.5%	-14.2	-5.4
CCOc1ccc(CN2CCN(Cc3c(C)nn(CC)c3C)CC2CCO)cc1 (centres undefined)	14.3%	-2.2	?	-18.4%	-0.6	6.4
Cc1ccc(Cn2nnnc2CN2CCC(n3nnc4cc(C)ccc43)CC2)cc1	13.1µM*	-3.0	-28.4%	?	?	26.4
Fc1ccccc1Nc1nc2ccccc2o1	156.4%	45.0*	-2.0%	369.1%	97.4	97.5*
O=C(CNC(c1ccccc1)c1ccccc1)NCc1ccccc1Cl	?	-7.9	?	?	-28.5	-18.2
COC(=O)Nc1nnc(-c2ccccc2Cl)s1	107.5%	25.8*	6.3%	.	36.8	65.1*
CCOC(=O)c1cc(NC(=O)c2ccccc2)c(=O)oc1C(F)(F)F	-17.7%	27.4*	12.5%	?	-28.8	15.5
CCn1c(=O)c2c(nc3n2CCCN3Cc2ccccc2)n(C)c1=O	-16.0%	-4.4	-8.0%	?	4.3	-19.1
